This is an account of results in PubChem BioAssay (NCATS).

Inconclusive results are not listed. Unmarked numbers belong to inactive results. The source made the active and inactive calls. The call rests on the fitted dose curve; in most records, active means well fitted inhibition curve with a large enough effect; inconclusive means small, poorly fitted or top-dose-only effect; inactive means flat fitted curve, though single readings scatter.

What all share (assay): Cytotoxic Profiling of Annotated Libraries Using Quantitative High-Throughput Screening (AID 1296008); further: nearly all actives have a fitted effect of over 60% in size
Conditions in all cases: Five cell lines viability, CellTiter-Glo ATP luminescence, 48-72 h; max response: active compounds read low
In general terms: In ATP-based viability assays light output follows the ATP content of the culture.

One test concerns CRL-7250. In outline:
(§1)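 Compounds were pin-transferred onto cells and incubated 48 or 72 hr at 37 degree Celsius, 95% humidity. CellTiter-Glo was added, plates sat 10 min at room temperature, then ATP-coupled luminescence was imaged as the viability read-out.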

Another test has as its system HaCat. In outline: as §1
A further test has as its system KB-3-1. The procedure, abridged:
as §1

The test system of a further test is NIH3T3. In outline:
as §1
On the % scale 0 is the no-effect control and ±100 the full control effect; potency means the concentration at half of the fitted maximal effect.

In the case of `COc1ccccc1N1CCN(CC(C(=O)NC(C)(C)C)c2ccccc2)CC1` (stereo not drawn), the compound was classed as inactive in the test on CRL-7250 and in the test on NIH3T3. The max response in the test with HaCat was -3.82%; in the test on KB-3-1, 7.33%.
`O=C(NC1CCC1)c1ccc(C#Cc2cccc(F)c2)nc1`: the max response with CRL-7250 is -2.08%; in the test with HaCat it was -7.87%; in the test on KB-3-1 it was 8.07%; with NIH3T3 it was -25.1%.
The matching figures for `Cc1ccc(C)c(NC(=O)[C@@H]2CCCN2S(=O)(=O)c2cccc3cccnc23)c1`: -9.22%, -26.4%, 9.71% and -29.5%.
With `CCC/C=C\C=C/CCc1cc(O)c([C@@H]2O[C@H](CO)[C@@H](O)[C@H](O)[C@H]2O)c(O)c1C(=O)OC`, the max response in the test with CRL-7250 was -29.4%; with HaCat, -26.9%; in the test with KB-3-1 it was -7.75%; in the test with NIH3T3, -3.37%.
Regarding `CCOC(=O)C1=Cc2ccc(C(F)(F)C(F)(F)F)cc2N=C(N)C1`, the max response was -15.9% in the test with CRL-7250, -0.757% in the test with HaCat, -20.4% with KB-3-1 and -6.78% in the test with NIH3T3.
As to `CC#C[C@@H](CC(=O)O)c1ccc(OCc2ccc(CN3CCC4(C=Cc5ccccc54)CC3)s2)cc1`, the compound was called inactive in the test on CRL-7250 and in the test with NIH3T3. Besides, the max response in the test with HaCat is 1.71%; in the test on KB-3-1 it was -9.33%.
Regarding `C=C(COC(=O)C(O)C(O)CN)C12OC1C1(C)C(=CC2=O)C(O)C(O)CC1C` (stereo not drawn), the max response with CRL-7250 is -7.2%; with HaCat, 0.561%. Moreover, the compound was called inactive with KB-3-1 and in the test with NIH3T3.
As to `O=C1COc2nccc(-c3ccccc3F)c2CN1Cc1cc(C(F)(F)F)cc(C(F)(F)F)c1`, in the test with CRL-7250, the compound was classed as inactive. In addition, the max response was -0.797% with HaCat, -2.61% with KB-3-1 and -11.4% in the test with NIH3T3.
Take `Nc1nc2c(nc(Br)n2[C@@H]2O[C@@H]3COP(=O)(O)O[C@H]3[C@H]2O)c(=O)[nH]1`: the max response with CRL-7250 is -4.64%; in the test on HaCat, -8.41%. The compound was classed as inactive in the test with KB-3-1 and with NIH3T3.
Regarding `COCCCNC(=O)c1ccc(Cn2c(=O)c3ccccc3n(Cc3ccc(C(C)C)cc3)c2=O)cc1`, the max response in the test on CRL-7250 is -3.32%; in the test on HaCat it was 1.44%; in the test on NIH3T3 it was 4.09%. Also, the result in the test on KB-3-1 was inactive.
With `O=C(NCC(=O)N1CCCC1)Nc1ccc2cnccc2c1`, the max response in the test with CRL-7250 was -0.26%; in the test with HaCat, -20.6%; in the test on KB-3-1, -4.72%; with NIH3T3, -5.01%.
The matching figures for `O=C(N[C@H]1CCC[C@H](CO)C1)C1CCN(c2nc3cc(Cl)c(-c4ccc(Cl)cc4)cc3o2)CC1`: -0.419%, -4.31%, -14.3% and 0.931%.
Regarding `C[C@H](Nc1cc2c(-c3ccc4c(c3)OCO4)noc2cn1)c1ccccc1`, the max response is 3% in the test with CRL-7250, -9.56% with HaCat and -4.93% in the test with NIH3T3. For the same compound, in the test with KB-3-1, the call was inactive.
As for `CCCCOC(=O)NS(=O)(=O)c1sc(CC(C)C)cc1-c1ccc(Cn2ccnc2)cc1`, the max response in the test on CRL-7250 is -0.539%; in the test on HaCat, -26.5%; in the test with KB-3-1, -13.1%. In addition, the outcome in the test on NIH3T3 was inactive.
Turning to `CC(=O)[C@H]1CC[C@H]2[C@@H]3CC=C4C[C@@H](OS(=O)(=O)O)CC[C@]4(C)[C@H]3CC[C@]12C`, the result in the test on CRL-7250 was inactive. The max response in the test on HaCat was 1.57%; in the test with KB-3-1, 2.57%; in the test with NIH3T3 it was -4.15%.
For `C[C@H]1CC[C@@]2(OC1)O[C@H]1CC3C4CC[C@H]5C[C@@H](O)CC[C@]5(C)C4=CC(=O)[C@]3(C)[C@H]1[C@@H]2C` (stereo partly drawn), the result in the test with CRL-7250 and in the test on NIH3T3 was inactive. For the same compound, the max response in the test with HaCat was -3.38%; with KB-3-1 it was 0.81%.
As for `Cc1c(F)ccc(C(=O)Nc2cc([N+](=O)[O-])ccc2N2CCN(C)CC2)c1Cl`, the max response was 1.68% in the test on CRL-7250, 0.293% in the test on HaCat and 1.43% with NIH3T3. Besides, the outcome in the test with KB-3-1 was inactive.
For the compound `CC(C)Oc1ccc(-c2cnc3c(-c4ccnc5ccccc45)cnn3c2)cc1`, the max response in the test on CRL-7250 is 0.774%; in the test with HaCat it was 1.5%; in the test with KB-3-1 it was -13.7%; in the test with NIH3T3, 3.7%.
For `COc1ccc(N2CCN(C(=O)c3cc4c(s3)-c3ccccc3S(=O)(=O)C4)CC2)cc1`, in that order: 4.26%, 2.45%, -19.5% and -22%.
Turning to `O=C(COc1ccc(C(=O)c2ccccc2)cc1)NC1CCN(Cc2ccccc2)CC1`, the Potency with CRL-7250 is 8.2 µM (active). Besides, the figures for the max response in the test on HaCat, in the test with KB-3-1 and in the test on NIH3T3 were -11.4%, -23% and -2.94%, respectively.
On to `CCC(C)/C=C(C)/C=C/C1=CC2=CC(=O)C3(C)OC(C)(O)C(C(=O)OC)C3C2=CO1` (stereo not drawn), for which the max response with CRL-7250 is 2.86%; in the test with HaCat, 4.73%; in the test on KB-3-1, 0.0483%; with NIH3T3 it was -9.14%.
In the case of `COc1cc2c(cc1OCCCN1CCCC1)N=C(N)C21CCC1`, the max response is -5.27% with CRL-7250, 2.83% in the test on HaCat and 0.253% in the test on KB-3-1. Further, the outcome in the test on NIH3T3 was “inactive; activator”.
